Measured values taken from the supplement of paper PMC8975748.
Where a name gives a salt, the structure may show the parent alone. ± gives the standard deviation of the averaged measurements.

Experiments:
[1] = test system: Saccharomyces cerevisiae BY4741 SeMeCo community; experiment: mean cell size (pixel area) (pixels); higher = larger cells; settings: 10 µM; 24 h; SM minimal medium
Procedure, shortened: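 For 24 h, 70 µl of yeast culture diluted to OD600 = 0.3 from an overnight preculture at OD600 = 1.0 was kept in SM medium in 384-well plates acoustically predosed with drug, final 10 µM. The strain was Saccharomyces cerevisiae BY4741 forming a fluorescent community of four plasmids, each complementing one auxotrophy and carrying a fluorescent marker. Automated confocal microscopy of paraformaldehyde-fixed cells, analysed in Harmony, provided mean cell pixel area per well, which was averaged over 3 replicates. Same SeMeCo high-content imaging drug screen: Selleck FDA-approved drugs at 10 µM, 24 h in SM medium, 384-well plates, 3 replicates.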

[2] = test system: Saccharomyces cerevisiae BY4741 SeMeCo community; experiment: z-score of prototroph abundance vs DMSO median; higher = larger share of this subpopulation than in DMSO controls; settings: 10 µM; 24 h; SM minimal medium; subpopulation (auxotrophy): Prototroph
Procedure, shortened: (§1)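 Cells of a Saccharomyces cerevisiae BY4741 community, carrying four plasmids that each restored one auxotrophy and encoded a distinct fluorescent protein, were pre-grown overnight to OD600 1.0 and diluted to 0.3. A 70 µl volume was added to 384-well plates acoustically predosed with library drugs (10 µM final) and grown 24 h in minimal SM medium. After paraformaldehyde fixation, automated confocal microscopy was used, with single-auxotroph fluorescent strains for thresholds and autofluorescence correction. The abundance of each subpopulation was scored as a z-score against the vehicle-well median.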

[3] = test system: Saccharomyces cerevisiae BY4741 SeMeCo community; experiment: z-score of subpopulation abundance vs DMSO median, subpopulation auxotrophic for M; higher = larger share of this subpopulation than in DMSO controls; settings: 10 µM; 24 h; SM minimal medium; subpopulation (auxotrophy): M
Procedure, shortened: as §1

[4] = test system: Saccharomyces cerevisiae BY4741 SeMeCo community; experiment: z-score of subpopulation abundance vs DMSO median, subpopulation auxotrophic for L; higher = larger share of this subpopulation than in DMSO controls; settings: 10 µM; 24 h; SM minimal medium; subpopulation (auxotrophy): L
Procedure, shortened: as §1

[5] = test system: Saccharomyces cerevisiae BY4741 SeMeCo community; experiment: z-score of subpopulation abundance vs DMSO median, subpopulation auxotrophic for U; higher = larger share of this subpopulation than in DMSO controls; settings: 10 µM; 24 h; SM minimal medium; subpopulation (auxotrophy): U
Procedure, shortened: as §1

[6] = test system: Saccharomyces cerevisiae BY4741 SeMeCo community; experiment: z-score of subpopulation abundance vs DMSO median, subpopulation auxotrophic for H; higher = larger share of this subpopulation than in DMSO controls; settings: 10 µM; 24 h; SM minimal medium; subpopulation (auxotrophy): H
Procedure, shortened: as §1

[7] = test system: Saccharomyces cerevisiae BY4741 SeMeCo community; experiment: z-score of subpopulation abundance vs DMSO median, subpopulation auxotrophic for LU; higher = larger share of this subpopulation than in DMSO controls; settings: 10 µM; 24 h; SM minimal medium; subpopulation (auxotrophy): LU
Procedure, shortened: as §1

[8] = test system: Saccharomyces cerevisiae BY4741 SeMeCo community; experiment: z-score of subpopulation abundance vs DMSO median, subpopulation auxotrophic for LM; higher = larger share of this subpopulation than in DMSO controls; settings: 10 µM; 24 h; SM minimal medium; subpopulation (auxotrophy): LM
Procedure, shortened: as §1

[9] = test system: Saccharomyces cerevisiae BY4741 SeMeCo community; experiment: z-score of subpopulation abundance vs DMSO median, subpopulation auxotrophic for HM; higher = larger share of this subpopulation than in DMSO controls; settings: 10 µM; 24 h; SM minimal medium; subpopulation (auxotrophy): HM
Procedure, shortened: as §1

[10] = test system: Saccharomyces cerevisiae BY4741 SeMeCo community; experiment: z-score of subpopulation abundance vs DMSO median, subpopulation auxotrophic for UM; higher = larger share of this subpopulation than in DMSO controls; settings: 10 µM; 24 h; SM minimal medium; subpopulation (auxotrophy): UM
Procedure, shortened: as §1

[11] = test system: Saccharomyces cerevisiae BY4741 SeMeCo community; experiment: z-score of subpopulation abundance vs DMSO median, subpopulation auxotrophic for HL; higher = larger share of this subpopulation than in DMSO controls; settings: 10 µM; 24 h; SM minimal medium; subpopulation (auxotrophy): HL
Procedure, shortened: as §1

[12] = test system: Saccharomyces cerevisiae BY4741 SeMeCo community; experiment: z-score of subpopulation abundance vs DMSO median, subpopulation auxotrophic for HLU; higher = larger share of this subpopulation than in DMSO controls; settings: 10 µM; 24 h; SM minimal medium; subpopulation (auxotrophy): HLU
Procedure, shortened: as §1

[13] = test system: Saccharomyces cerevisiae BY4741 SeMeCo community; experiment: z-score of subpopulation abundance vs DMSO median, subpopulation auxotrophic for HLM; higher = larger share of this subpopulation than in DMSO controls; settings: 10 µM; 24 h; SM minimal medium; subpopulation (auxotrophy): HLM
Procedure, shortened: as §1

[14] = test system: Saccharomyces cerevisiae BY4741 SeMeCo community; experiment: z-score of subpopulation abundance vs DMSO median, subpopulation auxotrophic for HUM; higher = larger share of this subpopulation than in DMSO controls; settings: 10 µM; 24 h; SM minimal medium; subpopulation (auxotrophy): HUM
Procedure, shortened: as §1

[15] = test system: Saccharomyces cerevisiae BY4741 SeMeCo community; experiment: z-score of subpopulation abundance vs DMSO median, subpopulation auxotrophic for LUM; higher = larger share of this subpopulation than in DMSO controls; settings: 10 µM; 24 h; SM minimal medium; subpopulation (auxotrophy): LUM
Procedure, shortened: as §1

[16] = test system: Saccharomyces cerevisiae BY4741 SeMeCo community; experiment: z-score of subpopulation abundance vs DMSO median, subpopulation auxotrophic for HLUM; higher = larger share of this subpopulation than in DMSO controls; settings: 10 µM; 24 h; SM minimal medium; subpopulation (auxotrophy): HLUM
Procedure, shortened: as §1

[17] = test system: Saccharomyces cerevisiae BY4741 SeMeCo community; experiment: z-score of subpopulation abundance vs DMSO median, subpopulation auxotrophic for HU; higher = larger share of this subpopulation than in DMSO controls; settings: 10 µM; 24 h; SM minimal medium; subpopulation (auxotrophy): HU
Procedure, shortened: as §1

Row | SMILES | mean cell size [1] | z-score of prototroph abundance [2] | z-score of subpopulation abundance [3] | z-score of subpopulation abundance [4] | z-score of subpopulation abundance [5] | z-score of subpopulation abundance [6] | z-score of subpopulation abundance [7] | z-score of subpopulation abundance [8] | z-score of subpopulation abundance [9] | z-score of subpopulation abundance [10] | z-score of subpopulation abundance [11] | z-score of subpopulation abundance [12] | z-score of subpopulation abundance [13] | z-score of subpopulation abundance [14] | z-score of subpopulation abundance [15] | z-score of subpopulation abundance [16] | z-score of subpopulation abundance [17]
1 | Nc1ccc(S(N)(=O)=O)cc1 [Sulfanilamide] | 12.4 ± 0.23 | 0.43 | -0.87 | -1.4 | 0.22 | -0.45 | -0.14 | -1.02 | -0.8 | 0.11 | -1.05 | -1.52 | -0.21 | 0.6 | -0.2 | -0.65 | 
2 | CO[C@@H]1[C@H](OC(=O)/C=C/C=C/C=C/C=C/C(=O)O)CC[C@]2(CO2)[C@H]1[C@@]1(C)O[C@@H]1CC=C(C)C [Fumagillin] | 12.24 ± 0.059 | -1.67 | -0.12 | 1.24 |  | 1.11 | 1.51 | 2.31 | 1.85 | 0.11 | 1.92 | 2.31 | 1.1 | 0.96 | 2.33 | 1.71 | 1.17
3 | CO[C@H]1C[C@@H]2CC[C@@H](C)[C@@](O)(O2)C(=O)C(=O)N2CCCC[C@H]2C(=O)O[C@H]([C@H](C)C[C@@H]2CC[C@@H](OP(C)(C)=O)[C@H](OC)C2)CC(=O)[C@H](C)/C=C(\C)[C@@H](O)[C@@H](OC)C(=O)[C@H](C)C[C@H](C)/C=C/C=C/C=C/1C [Ridaforolimus (Deforolimus, MK-8669)] | 14.2 ± 0.11 | -18.3 | -1.24 | -0.55 | 3.51 | 15.9 | 5.01 | 5.98 | 20.9 | 12.7 | 13.8 | 23.1 | 16.1 | 29.1 |  | 21.4 | 
4 | CCn1cc(C(=O)O)c(=O)c2ccc(C)nc21 [Nalidixic acid] | 11.87 ± 0.1 | 1.23 | -1.04 | 1.23 | -0.51 | -0.95 | -0.49 | 0.23 | -1.62 | -1.42 | -0.13 | -0.15 | -0.21 | -1.86 | -0.71 | -0.59 | 
5 | OC(Cn1cncn1)(Cn1cncn1)c1ccc(F)cc1F [Fluconazole] | 11.98 ± 0.059 | 2.13 | -1.85 | -0.88 | -0.29 | -2.16 | -1.41 | -0.76 | -1.78 | -0.52 | -1.18 | -1.51 | -1.07 | -1.16 | -0.64 | -1.38 | 
6 | Clc1ccc(C(Cn2ccnc2)OCc2c(Cl)cccc2Cl)c(Cl)c1 (stereo unspecified) [Isoconazole nitrate] | 12.1 ± 0.18 | -7.83 | -0.17 | -3.43 | 2.14 | 21 | -1.43 | -1.59 | 3.75 | 5.43 | 3.07 | 2.86 | 13.3 | 4.65 | -0.77 | 9.4 | 
7 | CO/N=C(\C(=O)N[C@@H]1C(=O)N2C(C(=O)O)=C(COC(C)=O)CS[C@H]12)c1csc(N)n1 [Cefotaxime sodium] | 12.36 ± 0.028 | -0.43 | 0.24 | -0.14 | 1.03 |  | 0.37 | 1.08 | -0.37 | 0.17 | -0.46 | 0.33 | 0 | -0.16 |  | 0.47 | 
8 | CC1(C)S[C@@H]2[C@H](NC(=O)C(C(=O)O)c3ccccc3)C(=O)N2[C@H]1C(=O)O (stereo partly specified) [Carbenicillin disodium] | 12.53 ± 0.098 | 0.19 | 0.64 | -0.23 |  | -0.07 | -0.26 | -0.02 | 0.66 | -0.3 |  | 0.36 | -0.53 | 0.12 | -0.76 | -0.61 | -0.53
9 | C#C[C@]1(O)CC[C@H]2[C@@H]3CCC4=CC(=O)CC[C@@H]4[C@H]3C(=C)C[C@@]21CC [Etonogestrel] | 12.4 ± 0.14 | 0.26 | -1.48 | -0.43 | 1.19 |  | 0.5 | -0.7 | -1.24 |  | -0.29 | 0.5 | -0.55 | -0.52 |  | -0.23 | 
10 | CC1(C)S[C@@H]2[C@H](NC(=O)[C@H](NC(=O)N3CCN(S(C)(=O)=O)C3=O)c3ccccc3)C(=O)N2[C@H]1C(=O)O [Mezlocillin Sodium] | 12.5 ± 0.21 | 0.2 | -0.07 | 0.24 | 0 | 0.1 | 0.6 | -0.38 | -0.71 | -0.36 | -0.55 | 0.28 | -0.19 | -0.29 |  | -0.69 | 
11 | CO[C@H]1C[C@@H]2CC[C@@H](C)[C@@](O)(O2)C(=O)C(=O)N2CCCC[C@H]2C(=O)O[C@H]([C@H](C)C[C@@H]2CC[C@@H](OCCO)[C@H](OC)C2)CC(=O)[C@H](C)/C=C(\C)[C@@H](O)[C@@H](OC)C(=O)[C@H](C)C[C@H](C)/C=C/C=C/C=C/1C [Everolimus (RAD001)] | 14.17 ± 0.11 | -18.1 | -1.38 | -0.87 |  | 15.9 | 2.59 | 4.3 | 22.4 |  | 12.2 | 22.9 | 19 | 32.4 | 12.4 | 24 | 27.1
12 | Cc1nnc(SCC2=C(C(=O)O)N3C(=O)[C@@H](NC(=O)Cn4cnnn4)[C@H]3SC2)s1 [Cefazolin Sodium] | 12.24 ± 0.096 | -1.09 | 0.3 | 0 | 0.46 |  | 1.43 | 0.26 | 0.05 |  | 1.09 | 0.52 | 0.22 | 0.08 | 0.5 | -0.81 | 
13 | CCCCNc1ccc(C(=O)OCCN(C)C)cc1 [Tetracaine HCl] | 12.52 ± 0.015 | -0.78 | 0.03 | -0.03 |  |  | 1.2 | 0.43 | 0.5 | 0.04 | 0 | -0.27 | 0.52 | 0.58 | 0 | 0.94 | 
14 | C=C[C@]1(C)C[C@@H](OC(=O)CSC(C)(C)CNC(=O)[C@H](N)C(C)C)[C@]2(C)[C@H](C)CC[C@]3(CCC(=O)[C@H]32)[C@@H](C)[C@@H]1O [Valnemulin HCl] | 12.3 ± 0.19 | -0.65 | 0.05 | 0.38 |  | 0.85 | 0.87 | 0.54 | 0.32 | 0.26 | 0.85 | 1.01 | 0.18 | 0.58 | 0.67 | 0.48 | 1.22
